Test results as given in PubChem BioAssay.
Calls of active or inactive are those of the source.

Tests used:
[1] = tested on: Plasmodium falciparum Sir2 (PF13_0152, Sir2A); test: pfSir2 binders on small-molecule microarrays, primary screen, biochemical, small-molecule microarray, 635 nm fluorescence (AID 1098); settings: small-molecule microarray binding, fluorescence 635 nm; higher = more signal;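 note: score merges spot fluorescence intensity with its signal-to-noise ratio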
[2] = small-molecule microarray binders of probe aDKK1, primary screen, biochemical, biotinylated probe, 635/667 nm fluorescence (AID 1099); settings: higher = more signal;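 note: score merges 667nm spot fluorescence with signal to noise across triplicate slides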
[3] = small-molecule microarray binders of probe aCHRDL2, primary screen, biochemical, biotinylated probe, 635/667 nm fluorescence (AID 1100); settings: higher = more signal
[4] = splicing luciferase reporter signal modulators, primary screen, spliceosome inhibition project, cell-based, HEK293, splice +/- reporter (AID 1101); settings: luminescence, 24 h, higher = more signal, called active from +8 up or from −8 down;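 note: HEK293 cells carrying a splicing-competent luciferase reporter gene; test concentration not given here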
[5] = target: Fibroblast growth factor 10 (Homo sapiens) (UniProt O15520); test: FGF10 binders on small-molecule microarrays, primary screen, biochemical, small-molecule microarray, 635 nm fluorescence (AID 1102); settings: FGF10 binding, fluorescence 635 nm, higher = more signal
[6] = tested on: glycogen synthase kinase-3 (GSK3A per assay name; protocol says GSK3B); test: GSK3 binders on small-molecule microarrays, primary screen, biochemical, small-molecule microarray, 635 nm fluorescence, GSK3A (AID 1103); settings: small-molecule microarray binding, fluorescence 635 nm; higher = more signal; note: the record names both GSK3A and GSK3B
[7] = target: Epidermal growth factor receptor (Homo sapiens) (UniProt P00533); test: EGFR binders on small-molecule microarrays, primary screen, biochemical, small-molecule microarray, 635 nm fluorescence (AID 1104); settings: EGFR binding, higher = more signal;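 note: score merges 667 nm emission intensity with spot signal to noise over triplicate slides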
[8] = target: Follistatin-related protein 3 (Homo sapiens) (UniProt O95633); test: FSTL3 binders on small-molecule microarrays, primary screen, biochemical, small-molecule microarray, 635 nm fluorescence (AID 1105); settings: FSTL3 binding, higher = more signal;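 note: score merges emission near 667 nm and signal to noise per printed spot across three slides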
[9] = target: Dickkopf-related protein 1 (Homo sapiens) (UniProt O94907); test: DKK1 binders on small-molecule microarrays, primary screen, biochemical, small-molecule microarray, 635 nm fluorescence scan (AID 1106); settings: DKK1 binding, higher = more signal;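 note: score merges emission near 667 nm with signal to noise over three replicate slides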
[10] = tested on: Inhibin beta A chain (activin A); test: INHBA (activin A) binders on microarrays, primary screen, biochemical, small-molecule microarray, 635 nm fluorescence scan (AID 1107); settings: small-molecule microarray binding, higher = more signal;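 note: mouse activin A protein probed at 4.33 µg/mL on printed slides; score merges bound-protein fluorescence near 667 nm with spot signal-to-noise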
[11] = tested on: Human papillomavirus type 1a protein E7 (residues 44-93); test: HPV1a E7 fragment binders on microarrays, primary screen, biochemical, small-molecule microarray, residues 44-93, 635 nm fluorescence (AID 1108); settings: small-molecule microarray binding, fluorescence 635 nm; higher = more signal;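 note: E7 fragment applied at 1 µg/mL in TBST for 1 h at 4 C; score combines spot fluorescence with its signal to noise ratio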
[12] = modulators of HCV replicon luciferase signal, primary screen, HCV replication inhibitor project, Huh7 cells, luciferase reporter (AID 1109); settings: 48 h, higher = more signal;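 note: huh7 hepatoma cells harbouring a luciferase neomycin HCV replicon reporter; luciferase luminescence as measure of HCV replicon replication; test concentration not given here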
[13] = target: Left-right determination factor 2 (Homo sapiens) (UniProt O00292); test: LEFTY2 binders on small-molecule microarrays, primary screen, biochemical, small-molecule microarray, 635 nm fluorescence scan (AID 1110); settings: LEFTY2 binding, higher = more signal
[14] = target: Calmodulin-1 (Homo sapiens) (UniProt P0DP23); test: CALM1 binders on microarrays, EGTA buffer, profiling panel, biochemical, small-molecule microarray, Cy5-labelled CALM1 (AID 1111); settings: Cy5-CALM1 binding fluorescence, higher = more signal;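 note: labelled calmodulin applied in Tris saline Tween buffer holding calcium plus EGTA and DTT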
[15] = target: Calmodulin-1 (Homo sapiens) (UniProt P0DP23); test: calcium-bound CALM1 binders on microarrays, profiling panel, artefact control for SMM control-protein annotation, biochemical, small-molecule microarray, Cy5-labelled CALM1, plus calcium (AID 1112); settings: Cy5-CALM1 binding fluorescence, higher = more signal;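 note: score merges spot fluorescence with signal to noise from triplicate slides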
[16] = small-molecule microarray binders of probe aWnt5a, primary screen, biochemical, biotinylated probe, 635/667 nm fluorescence (AID 1113); settings: higher = more signal;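 note: score merges 667 nm fluorescence intensity with signal-to-noise per printed feature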
[17] = small-molecule microarray binders of probe aShh, primary screen, biochemical, biotinylated probe, 635/667 nm fluorescence (AID 1114); settings: higher = more signal;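 note: probe is biotin-labelled aShh protein from a stem cell growth factor screen; measures binding of labelled protein to compounds printed on the slide; score merges feature fluorescence at 667 nm with signal-to-noise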
[18] = small-molecule microarray binders of probe aNog, primary screen, biochemical, biotinylated probe, 635/667 nm fluorescence (AID 1115); settings: higher = more signal;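 note: probe is biotinylated aNog protein used at 0.15 µg/mL for 1 h at 4 C; z-score combines 667 nm fluorescence of each spot with its signal to noise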
[19] = target: Torsin-1A-interacting protein 1 (Homo sapiens) (UniProt Q5JTV8); test: LAP1 binders from COS7 cell lysate, primary screen, small-molecule microarray, 635/667 nm fluorescence (AID 1116); settings: COS7-hLAP1 lysate binding, 635 nm fluorescence, higher = more signal
[20] = target: Alpha-bungarotoxin (Bungarus multicinctus) (UniProt P60615); test: alpha-bungarotoxin binders on microarray, profiling panel, artefact control for SMM control protein annotation, biochemical, small-molecule microarray, Alexa647 label, 635/667 nm fluorescence (AID 1117); settings: alpha-BTX-A647 binding fluorescence, higher = more signal
Chain of Alpha-bungarotoxin (Bungarus multicinctus) (P60615 whole entry, looked up): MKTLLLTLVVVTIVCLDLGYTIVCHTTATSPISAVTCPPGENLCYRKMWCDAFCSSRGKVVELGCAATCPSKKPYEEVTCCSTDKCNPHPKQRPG

Chain of Fibroblast growth factor 10 (Homo sapiens) (O15520 whole entry, looked up): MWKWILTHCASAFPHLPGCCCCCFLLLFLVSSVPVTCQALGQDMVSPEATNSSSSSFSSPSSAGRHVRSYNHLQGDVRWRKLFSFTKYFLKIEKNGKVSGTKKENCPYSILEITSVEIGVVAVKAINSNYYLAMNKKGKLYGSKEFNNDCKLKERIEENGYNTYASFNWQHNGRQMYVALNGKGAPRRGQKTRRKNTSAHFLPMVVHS
Chain of Dickkopf-related protein 1 (Homo sapiens) (O94907 whole entry, looked up): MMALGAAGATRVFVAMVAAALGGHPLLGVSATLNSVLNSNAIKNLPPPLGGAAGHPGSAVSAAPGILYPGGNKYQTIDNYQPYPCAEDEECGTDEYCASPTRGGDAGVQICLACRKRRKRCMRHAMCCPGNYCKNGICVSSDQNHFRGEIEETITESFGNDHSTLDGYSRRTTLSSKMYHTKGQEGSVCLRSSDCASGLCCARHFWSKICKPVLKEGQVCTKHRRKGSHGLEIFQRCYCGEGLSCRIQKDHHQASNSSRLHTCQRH
Chain of Follistatin-related protein 3 (Homo sapiens) (O95633 whole entry, looked up): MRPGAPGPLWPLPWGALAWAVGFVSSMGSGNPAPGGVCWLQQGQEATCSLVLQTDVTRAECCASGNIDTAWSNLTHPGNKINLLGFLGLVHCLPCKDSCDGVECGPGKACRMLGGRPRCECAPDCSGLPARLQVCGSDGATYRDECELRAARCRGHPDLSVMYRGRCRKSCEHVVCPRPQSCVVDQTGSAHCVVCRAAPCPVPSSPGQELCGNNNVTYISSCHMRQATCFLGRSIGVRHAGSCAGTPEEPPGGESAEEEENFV
Chain of Epidermal growth factor receptor (Homo sapiens) (P00533 whole entry, looked up): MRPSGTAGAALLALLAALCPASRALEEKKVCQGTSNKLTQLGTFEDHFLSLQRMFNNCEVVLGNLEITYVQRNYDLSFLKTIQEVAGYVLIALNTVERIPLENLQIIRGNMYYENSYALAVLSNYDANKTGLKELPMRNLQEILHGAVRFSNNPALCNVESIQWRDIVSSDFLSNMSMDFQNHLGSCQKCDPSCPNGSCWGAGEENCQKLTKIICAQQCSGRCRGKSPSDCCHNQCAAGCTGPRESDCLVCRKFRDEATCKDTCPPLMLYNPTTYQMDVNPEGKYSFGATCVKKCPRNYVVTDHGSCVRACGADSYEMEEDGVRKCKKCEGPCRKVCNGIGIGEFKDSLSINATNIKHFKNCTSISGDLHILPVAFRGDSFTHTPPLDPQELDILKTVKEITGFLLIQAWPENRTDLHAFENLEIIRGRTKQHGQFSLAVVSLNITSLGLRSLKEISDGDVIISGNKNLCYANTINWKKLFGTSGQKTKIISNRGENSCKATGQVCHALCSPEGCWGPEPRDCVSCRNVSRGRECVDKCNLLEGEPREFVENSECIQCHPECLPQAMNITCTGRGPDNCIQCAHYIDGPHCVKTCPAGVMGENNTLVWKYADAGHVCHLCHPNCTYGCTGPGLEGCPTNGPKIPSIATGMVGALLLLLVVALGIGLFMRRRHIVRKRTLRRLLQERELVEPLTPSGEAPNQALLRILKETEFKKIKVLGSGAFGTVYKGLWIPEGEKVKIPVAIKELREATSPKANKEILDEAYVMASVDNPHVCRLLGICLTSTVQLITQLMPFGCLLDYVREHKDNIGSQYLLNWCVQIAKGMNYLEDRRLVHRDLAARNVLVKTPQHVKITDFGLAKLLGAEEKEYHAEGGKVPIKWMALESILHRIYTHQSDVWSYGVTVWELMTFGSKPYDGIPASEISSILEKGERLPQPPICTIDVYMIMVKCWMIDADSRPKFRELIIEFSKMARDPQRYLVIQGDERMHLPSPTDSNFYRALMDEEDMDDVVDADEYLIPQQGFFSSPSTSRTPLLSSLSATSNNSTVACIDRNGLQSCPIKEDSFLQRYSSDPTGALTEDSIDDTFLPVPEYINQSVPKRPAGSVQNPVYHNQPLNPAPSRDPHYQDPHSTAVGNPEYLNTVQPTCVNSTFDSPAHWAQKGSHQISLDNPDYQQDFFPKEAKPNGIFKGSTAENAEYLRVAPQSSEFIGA
Chain of Torsin-1A-interacting protein 1 (Homo sapiens) (Q5JTV8 whole entry, looked up): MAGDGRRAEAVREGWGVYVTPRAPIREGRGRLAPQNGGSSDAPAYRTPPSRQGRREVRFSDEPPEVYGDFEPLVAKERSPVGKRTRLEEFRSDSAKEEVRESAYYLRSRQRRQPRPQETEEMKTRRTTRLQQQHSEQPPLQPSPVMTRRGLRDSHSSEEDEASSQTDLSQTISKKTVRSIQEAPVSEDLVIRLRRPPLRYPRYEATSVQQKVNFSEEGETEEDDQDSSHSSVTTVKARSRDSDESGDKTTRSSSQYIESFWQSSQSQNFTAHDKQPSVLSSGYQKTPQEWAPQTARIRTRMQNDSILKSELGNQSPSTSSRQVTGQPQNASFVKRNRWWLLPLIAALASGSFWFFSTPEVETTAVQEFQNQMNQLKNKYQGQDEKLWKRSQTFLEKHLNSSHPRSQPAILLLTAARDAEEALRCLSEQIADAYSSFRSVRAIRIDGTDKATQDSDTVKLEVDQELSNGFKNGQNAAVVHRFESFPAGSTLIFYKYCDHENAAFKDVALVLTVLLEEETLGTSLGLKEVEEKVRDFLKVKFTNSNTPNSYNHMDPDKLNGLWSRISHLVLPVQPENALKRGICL
Chain of Left-right determination factor 2 (Homo sapiens) (O00292 whole entry, looked up): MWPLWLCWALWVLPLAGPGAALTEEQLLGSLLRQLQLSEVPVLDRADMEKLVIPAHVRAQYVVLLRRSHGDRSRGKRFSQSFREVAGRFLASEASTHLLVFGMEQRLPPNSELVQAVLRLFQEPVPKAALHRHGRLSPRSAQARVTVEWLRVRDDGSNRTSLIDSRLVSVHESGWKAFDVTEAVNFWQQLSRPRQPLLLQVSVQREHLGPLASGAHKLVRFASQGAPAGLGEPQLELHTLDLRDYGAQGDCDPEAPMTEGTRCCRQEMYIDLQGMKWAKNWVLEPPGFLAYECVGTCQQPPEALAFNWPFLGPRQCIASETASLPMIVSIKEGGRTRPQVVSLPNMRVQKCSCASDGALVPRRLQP

SMILES	composite z-score [1]	composite z-score [2]	composite z-score [3]	z-score [4]	composite z-score [5]	composite z-score [6]	composite z-score [7]	composite z-score [8]	composite z-score [9]	composite z-score [10]	composite z-score [11]	z-score [12]	composite z-score [13]	composite z-score [14]	composite z-score [15]	composite z-score [16]	composite z-score [17]	composite z-score [18]	composite z-score [19]	composite z-score [20]
CO[C@@H]1COC(=O)CC=C[C@@H](C)[C@H](OC)COC(=O)[C@@H](C)COC(=O)CC=C[C@H]1C	0.474	-0.803	-1.29	0.166 (inactive)	-0.55	0.0478	0.354	0.734	1.37	1.85	-0.82	0.0811	0.889	-0.618	-1.59	-0.237	-0.0553	-0.284	0.263	-0.864
CCOC(=O)CCN1C(=O)[C@H]2[C@H]3[C@H](O)[C@H](O)CC(=NOCC(C)C)[C@H]3CC[C@H]2C1=O	-0.108	0.16	0.782	0.108 (inactive)	-0.147	-0.239	0.214	-0.276	-0.0273	0.617	-0.245	0.453	0.0607	-0.271	-0.26	-0.0346	-0.209	0.0669	0.326	0.797
CC(CCC(=O)OC[C@H]1O[C@H](C#Cc2ccccc2)C=C[C@@H]1Oc1ccc(C)cc1)=NO[C@H](C)c1cn([C@H](CO)Cc2ccccc2)nn1	0.708	-0.164	-0.532	0.448 (inactive)	0.17	0.197	0.217	1.12	0.655	0.282	0.53	-1.57	0.423	0.0827	-0.0351	-0.0924	-0.138	0.0169	-0.166	-0.0686
CC(C)=NOC[C@@H](C)[C@H](OCc1ccccc1)C(C)C	-0.229	-0.0423	0.631	-0.159 (inactive)	-0.822	-1.06	-0.602	-0.664	-0.355	0.927	-1.19	-0.801	-0.0001	-0.211	-0.285	-0.0758	-0.0709	-0.402	-0.368	0.213
CC(C)CON=C1[C@H]2CCn3c(=O)n(Cc4cc5c(cc4Cl)OCO5)c(=O)n3[C@H]2[C@H](O)[C@@H]2O[C@H]12	0.241	-0.304	-0.641	-0.756 (inactive)	0.533	0.589	0.483	0.554	0.484	0.233	0.271	0.0671	0.389	-0.0844	-0.635	-0.0758	0.0815	-0.329	0.38	0.351
C[C@H]1Cc2c(COc3ccccc3)nc3c(c2CO1)CN(CCOc1ccccc1)CC3	0.654	-0.133	-0.496	-0.34 (inactive)	1.03	1.15	0.5	1.29	0.538	0.298	1.14	-0.228	0.635	0.625	-0.255	-0.172	0.0144	-0.502	0.647	0.161
COC(=O)CC=C[C@@H](C)[C@@H](C=NO[C@H](C)c1cn([C@H](CO)Cc2ccccc2)nn1)OC	0.611	-0.233	-0.736	0.934 (inactive)	0.877	0.483	0.952	0.515	1.06	-0.34	0.319	-1.3	1.1	-1.03	-1.24	-0.0179	-0.138	-0.191	0.427	0.608
COC(=O)CC=C[C@@H](C)[C@H](OCc1cccc(-c2ccccc2)c1)C1CCCCC1	-0.632	-0.416	-0.223	-0.102 (inactive)	-0.127	-1.21	0.371	0.736	0.352	1.97	-0.533	1.04	0.134	-0.532	0.472	-0.12	-0.0694	-0.168	0.14	1.9
COC(=O)CC=C[C@@H](C)[C@@H]1C=C[C@H](O)[C@@H](CO)O1	0.146	-0.0367	-0.48	-0.593 (inactive)	0.666	0.753	0.369	0.559	1.15	0.165	0.0429	-0.0733	0.43	0.367	-0.818	-0.154	0.647	-0.546	0.297	-0.139
COC(=O)[C@H]1O[C@@H](c2c(OC)c(OC)c(C)c(OC)c2OC)[C@H](C)[C@@H](O)[C@H]1C	0.209	0.138	0.112	-0.187 (inactive)	0.798	0.824	0.0132	0.89	0.743	-0.311	1.08	0.155	0.685	-0.112	-0.421	-0.157	-0.0769	0.0947	0.407	0.101
CCOC(=O)CCN1C(=O)[C@H]2[C@H]3[C@H](O)[C@H](O)CC(=NNC(=O)OCc4ccccc4)[C@@H]3CC[C@H]2C1=O	0.205	-0.111	-0.201	0.265 (inactive)	0.709	0.323	0.188	0.993	0.516	-0.196	0.582	-0.582	0.929	0.634	-0.0903	-0.0819	-0.0035	-0.147	0.754	0.999
CC(CCN1CCc2nc(-c3ccccc3)c(-c3ccccc3)cc2C1)=NOC[C@@H](O)COCc1ccco1	0.752	-0.131	-0.614	0.0302 (inactive)	0.52	0.814	0.377	0.776	1.08	1.48	0.58	-1.11	0.718	-0.216	-0.625	-0.0346	0.0048	-0.0524	0.323	0.365
C[C@@H]1CC[C@H]2C(=O)O[C@@H](Cc3ccccc3)CN2[C@H]1c1ccc(Br)cc1	0.666	0.14	-0.246	-0.387 (inactive)	0.383	0.177	0.389	0.416	0.783	0.619	0.712	0.166	0.276	0.134	0.216	-0.118	-0.221	-0.158	0.579	0.198
CCOC(=O)[C@H](CC(C)C)NC(=O)CCC1CC(OC(=O)NCc2cccc3ccccc23)CC2(CCCC(COC(=O)NCc3ccncc3)O2)O1 (stereo not given in full)	0.741	-0.131	-0.377	-0.00923 (inactive)	1.2	1.06	0.363	0.887	0.559	-0.177	1.38	-1	0.554	-0.118	-0.376	0.0037	-0.0146	-0.036	0.526	0.267
CCOC(=O)[C@H](CC(C)C)NC(=O)CCC1CC(OC(=O)NCc2ccc3c(c2)OCO3)CC2(CCCC(COC(=O)NCCCN3CCCC3=O)O2)O1 (stereo not given in full)	0.929	-0.0602	-0.568	-0.719 (inactive)	0.783	0.805	0.414	0.734	0.509	-0.0813	1.26	-0.584	0.563	0.542	-0.348	-0.0519	-0.0073	-0.158	0.0469	0.758
